An excerpt weighted towards active compounds, which were near 1.8% of everything screened.
RN4220 kill: S. aureus RN4220 growth inhibition | OD600, 16 h | inhibition, % (test concentration not listed) | actives 0.33% (n = 330,000); in the data active = inhibition above about 85%
PrPC TRFRET: cell surface PrPC inhibition, primary TR-FRET screen; TR-FRET read-out; actives 0.43% (n = 370,000); AID 720596; inhibition, % at 13.8 µM; P04156; in the data active = inhibition above about 24%
PfHsp40 rescue: rescue of PfHsp40-mediated yeast toxicity | actives 0.68% (n = 340,000) | AID 504582 | S. cerevisiae expressing PfHsp40, growth rescue, ATP luminescence | growth rescue, % at 12.5 µM; in the data active = growth rescue above about 28%, passing the limit was not always enough;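 note: yeast W303a lacking pdr1 and pdr3 grown in galactose medium; growth measured after three days at 30 °C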
ugtP null kill: growth inhibition of S. aureus ugtP deletion strain. S. aureus RN4220 ugtP deletion, OD600 growth, 16 h. growth inhibition, % (no concentration beside the values). actives 0.54% (n = 330,000); in the data active = growth inhibition above about 68%
DUSP3 inh: blocks human VHR1 dual specificity phosphatase. P51452. recombinant VHR phosphatase, pNPP absorbance. inhibition, % at 13.3 µM. actives 0.52% (n = 290,000). AID 1654; in the data active = inhibition above about 50%
PrPC confirm: cell surface PrPC inhibition, TR-FRET confirmation; cell surface PrPC level; shares compounds with PrPC TRFRET; actives 65% (n = 1,500); inhibition, % at 13.8 µM; in the data active = inhibition above about 25%
LD9 cytotox: kills or reduces viability of LD9 cells in PrPc counter-screen; shares compounds with PrPC TRFRET; actives 29% (n = 1,500); LD9 cells cytotoxicity, luminescence viability; AID 743201; inhibition, % at 13.8 µM; in the data active = inhibition above about 9.5%
A number is an active result.

COc1ccccc1C(NC(C)=O)c1cc(Cl)c2cccnc2c1O (stereo not given) was read as RN4220 kill inactive, PrPC TRFRET inactive, PfHsp40 rescue inactive, ugtP null kill inactive and DUSP3 inh inactive.
`CC1CCN(c2ccc3nnc(CCC(=O)N4CCN(c5ccc(F)cc5)CC4)n3n2)CC1` gave RN4220 kill inactive, PrPC TRFRET 40, PfHsp40 rescue inactive, ugtP null kill inactive, DUSP3 inh inactive, PrPC confirm inactive and LD9 cytotox inactive.
Screening Cc1cccc(-n2ncc3c(NCc4cccs4)ncnc32)c1 returned RN4220 kill inactive, PrPC TRFRET 27, PfHsp40 rescue inactive, ugtP null kill inactive, DUSP3 inh inactive, PrPC confirm inactive and LD9 cytotox inactive.
Screening COc1ccc(C(C)=O)cc1CSc1nnc(-c2ccncc2)n1C returned RN4220 kill inactive, PrPC TRFRET inactive, PfHsp40 rescue inactive, ugtP null kill inactive and DUSP3 inh inactive.
For CCOC(=O)C1CCN(C(=O)c2cc3c(=O)n4ccccc4nc3s2)CC1 the results were RN4220 kill inactive, PrPC TRFRET inactive, PfHsp40 rescue inactive, ugtP null kill inactive and DUSP3 inh inactive.
Screening CC[C@@H](C(=O)[C@@H](C)[C@@H](O)[C@H](C)CCc1ccc(C)c(O)c1C(=O)O)[C@H]1O[C@](CC)([C@H]2CC[C@](O)(CC)[C@H](C)O2)C[C@@H]1C returned PrPC TRFRET 75.5, PfHsp40 rescue 184.3, DUSP3 inh inactive, PrPC confirm 68.9 and LD9 cytotox 43.8.
CCOc1ccc2[nH]cc(C(=O)NCc3ccc(F)cc3)c(=O)c2c1 was read as RN4220 kill inactive, PrPC TRFRET 27, PfHsp40 rescue inactive, ugtP null kill inactive, DUSP3 inh inactive, PrPC confirm 27 and LD9 cytotox inactive.
Cc1cc(N2CCOCC2)ccc1C=C1NC(=O)N(Cc2ccccc2)C1=O was read as RN4220 kill inactive and ugtP null kill inactive.
Screening CCOC(=O)c1csc(NC(=O)c2ccc(OCC)cc2)n1 returned RN4220 kill inactive, PrPC TRFRET 29.6, PfHsp40 rescue inactive, ugtP null kill inactive, DUSP3 inh inactive, PrPC confirm inactive and LD9 cytotox inactive.
For C[C@]1(C(=O)NCCCNc2ncc(C(F)(F)F)cc2Cl)C=CC(Cc2ccccc2)N1C(=O)c1ccccc1 (stereo not given in full) the results were RN4220 kill inactive and ugtP null kill inactive.
CCc1nc2ccccc2c(C(=O)OCC(=O)Nc2cccc(S(=O)(=O)N3CCOCC3)c2)c1C was read as RN4220 kill inactive, PrPC TRFRET 26.2, PfHsp40 rescue inactive, ugtP null kill inactive, DUSP3 inh inactive, PrPC confirm inactive and LD9 cytotox 10.3.
`Cc1ccc(NC2=CC(=O)C(=O)c3ccccc32)c(C)c1` gave RN4220 kill inactive, PrPC TRFRET inactive, PfHsp40 rescue inconclusive and ugtP null kill inactive.
c1ccc2c(c1)nc(N1CCOCC1)c1nncn12 was read as RN4220 kill inactive, PrPC TRFRET 103.7, PfHsp40 rescue inactive, ugtP null kill inactive, DUSP3 inh inactive, PrPC confirm inactive and LD9 cytotox inactive.
Screening O=C(CN1CCN(S(=O)(=O)c2ccc(Br)cc2)CC1)NN=Cc1cccs1 returned RN4220 kill inactive and ugtP null kill inactive.
Screening CCc1nonc1NC(=O)c1oc2cc(Br)ccc2c1C returned RN4220 kill inactive, PrPC TRFRET 28, PfHsp40 rescue inactive, ugtP null kill inactive, DUSP3 inh inactive, PrPC confirm 91 and LD9 cytotox inactive.
For CCCCC(=O)NC(c1ccc(Cl)cc1)c1ccc2cccnc2c1O (stereo not given) the results were PrPC TRFRET 28.6, PfHsp40 rescue inactive, PrPC confirm inactive and LD9 cytotox 11.4.
COc1ccc(-c2nc3ccc(Br)cn3c2Cc2cccc(Cl)c2)cc1OC was read as PrPC TRFRET 26.6, PrPC confirm 61.2 and LD9 cytotox inactive.
For O=C(COc1cccc2c1CCN(Cc1ccccc1)C2=O)N1CCCCC1 the results were RN4220 kill inactive, PrPC TRFRET 29, PfHsp40 rescue inactive, ugtP null kill inactive, DUSP3 inh inactive, PrPC confirm inactive and LD9 cytotox inactive.
`Nc1nc(NCc2ccco2)nc(N2CCCC2)c1[N+](=O)[O-]` gave RN4220 kill inactive, PrPC TRFRET inactive, PfHsp40 rescue inactive, ugtP null kill inactive and DUSP3 inh inactive.
Cc1cc([N+](=O)[O-])nn1Cc1ccc(C(=O)N/N=C/c2ccc(O)cc2O)cc1 was read as PrPC TRFRET 32, PfHsp40 rescue inactive, DUSP3 inh inactive, PrPC confirm 29 and LD9 cytotox 21.
For Cc1cccc(NC(=O)c2cc(S(=O)(=O)N3CCc4ccccc43)cn2C)c1C the results were RN4220 kill inactive, PrPC TRFRET 44, PfHsp40 rescue inactive, ugtP null kill inactive, DUSP3 inh inactive, PrPC confirm inactive and LD9 cytotox inactive.
Screening O=C(CSc1nnc(NC(=O)c2ccccc2F)s1)NCc1ccc(F)cc1 returned RN4220 kill inactive, PrPC TRFRET 34.9, PfHsp40 rescue inactive, ugtP null kill inactive, DUSP3 inh inactive, PrPC confirm inactive and LD9 cytotox inactive.
`CNC[C@H](CC1CCCCC1)NC[C@H](CO)NCCc1cccc(C(F)(F)F)c1` gave PrPC TRFRET inactive, PfHsp40 rescue inactive and DUSP3 inh inactive.
For COc1cc(OC)c(C(=O)NN=Cc2ccoc2)cc1OC the results were RN4220 kill inactive and ugtP null kill inactive.
`O=C(CSCc1ccccc1Br)NN=Cc1ccccc1C(=O)O` gave RN4220 kill inactive and ugtP null kill inactive.
Screening COc1cccc(N2CC(O)=C(c3nc4ccccc4s3)C2=N)c1 returned RN4220 kill inactive, PrPC TRFRET 92, PfHsp40 rescue inactive, ugtP null kill inactive, DUSP3 inh inactive, PrPC confirm 88 and LD9 cytotox inactive.
CCCOC(=S)NC(=O)c1sc2ccccc2c1Cl was read as RN4220 kill inactive, PrPC TRFRET 31.6, PfHsp40 rescue inactive, ugtP null kill inactive, DUSP3 inh inactive, PrPC confirm 38.3 and LD9 cytotox inactive.
Screening COC(=O)[C@H]1[C@@H](O)[C@@]2(O)c3c(OC)cc(OC)cc3O[C@@]2(c2ccc(OC)cc2)[C@@H]1c1ccc(F)cc1 returned PrPC TRFRET 83, PrPC confirm 91 and LD9 cytotox 20.
Screening N#CC(C#N)=C1NC(N)=C(C#N)C(c2ccccc2)=C1C#N returned PrPC TRFRET 74, PfHsp40 rescue inactive, DUSP3 inh inactive, PrPC confirm 103 and LD9 cytotox inactive.
For CCN(CC)C(=O)CSc1nc(N)c(C#N)c(-c2cccs2)c1C#N the results were RN4220 kill inactive, PrPC TRFRET 63, PfHsp40 rescue inactive, ugtP null kill inactive, DUSP3 inh inactive, PrPC confirm inactive and LD9 cytotox inactive.

Assay outcomes: PubChem, several laboratories
